TRHR enhancer: TRH receptor (human) allosteric enhancement. P34981. TRHR cells, fluo-8 calcium fluorescence, EC20 TRH enhancement. enhancement, % at 2 µM. 360,000 compounds, 0.66% hits. AID 493056; in the data active = enhancement above about 30%
Target sequence (P34981 whole entry, looked up): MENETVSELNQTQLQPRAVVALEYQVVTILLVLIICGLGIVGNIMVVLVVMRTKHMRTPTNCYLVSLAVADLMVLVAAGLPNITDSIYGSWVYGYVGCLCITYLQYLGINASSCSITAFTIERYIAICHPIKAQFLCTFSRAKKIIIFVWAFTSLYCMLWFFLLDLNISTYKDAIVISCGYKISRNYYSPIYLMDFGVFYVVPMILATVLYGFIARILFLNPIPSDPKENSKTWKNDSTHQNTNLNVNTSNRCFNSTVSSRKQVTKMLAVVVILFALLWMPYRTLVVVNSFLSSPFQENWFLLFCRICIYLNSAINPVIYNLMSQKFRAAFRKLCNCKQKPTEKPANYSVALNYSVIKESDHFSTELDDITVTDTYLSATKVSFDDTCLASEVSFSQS
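Enhancer read-out: after compound pinning and an initial kinetic agonist-mode read, an EC20 of TRH (10 nM final) was injected and fluo-8 calcium signal (Ex 480/Em 530) followed at 1 s/cycle for 100 cycles in TRHR-expressing cells.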
D1 agonist: activates the human D1 dopamine receptor; P21728; HEK293 T-REx D1 cells, calcium flux, agonist mode; activation, % at 2 µM; 360,000 compounds, 1% hits
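Agonism was scored from calcium flux recorded over 180 s (1 read/s) after pintool compound addition, following a 10-cycle baseline. Cells were inducible force-coupled HEK293 TREx D1, plated overnight at 30 C and loaded with no-wash calcium dye.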
TRHR agonist: agonists of human TRH receptor. P34981. TRHR cells, calcium flux fluo-8, FDSS agonist mode. activation, % at 2 µM. 360,000 compounds, 0.18% hits. AID 493084
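In this calcium-flux screen, cells bearing human TRHR are dye-loaded with fluo-8, baselined for 10 cycles, then exposed to library compounds; positive kinetic calcium responses during the agonist phase mark hits, with TRH as control.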
D1 potentiator: human D1 dopamine receptor positive modulation; P21728; HEK293 TREx D1 cells, calcium flux, dopamine EC20 potentiation; potentiation, % at 10 µM; 360,000 compounds, 0.036% hits; AID 504651; in the data active = potentiation above about 30%
D1 antag: antagonists of human D1 dopamine receptor; P21728; activity change, negative = inhibition, % at 10 µM; 360,000 compounds, 3.2% hits; HEK293 TREx D1 cells, calcium flux, dopamine EC80; stronger effect = lower value; in the data active = activity change below about -30%
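Inducible Hek293 Trex D1 cells (tetracycline, overnight, 30 C). Calcium dye 30–90 min RT. Antagonist mode: EC80 dopamine added after 180 s compound read.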
Hits are given with their value; – = inactive; · = no result shown; ! = not active in a repeat. This is a sample that favours compounds with a hit; in the whole collection about 4.6% have one here. Cut-off read from the data, not from the text of the source, unless noted: active = activation above about 30%; inactive = the rest.

SMILES	TRHR enhancer	D1 agonist	TRHR agonist	D1 potentiator	D1 antag
CSc1ccccc1NC(=O)CSc1nnc(CNC(=O)c2ccccc2F)n1C	–	48	–	·	–
CC1CC(C)CN(CCCSc2ccccc2)C1 (stereo not given)	31.9	–	–	–	–
CSc1ccccc1OCc1cc(C(=O)NCc2cccc(C)n2)no1	–	–	–	–	–
CC(C)c1cc(CNC(=O)c2ccc(OC3CCN(Cc4ccccn4)CC3)cc2)on1	–	–	–	–	-53
COc1ccc(N2CCN(C(=O)c3cccc(NC(=O)c4nsc5ccccc45)c3)CC2)cc1	–	–	–	–	–
Cc1ccc(C)c(NC(=O)CCCN2C(=O)COc3ccc(C)cc32)c1	–	–	–	–	–
CCOC(=O)c1c(C)[nH]c(C)c1S(=O)(=O)N1CCC(C(=O)Nc2cc(Cl)ccc2OC)CC1	–	–	–	–	–
COc1ccc(-c2nn(-c3ccccc3)cc2C(=O)NC(=S)N2CCOCC2)cc1OC	–	–	–	–	-39
Cc1c(C(=O)N2CCN(c3ccc([N+](=O)[O-])cc3)CC2)sc2ncn(CC(=O)N3CCOCC3)c(=O)c12	–	53.6	–	·	–
CCCC1(C(=O)OCC)NC(c2ccc(O)cc2)C2C(=O)N(c3ccc4c(c3)OCCO4)C(=O)C21 (stereo not given)	–	–	–	–	–
O=C(c1cccs1)N1CCCc2cc(NS(=O)(=O)c3ccc(Br)cc3)ccc21	–	–	–	–	-40
Cc1ccc(NS(=O)(=O)c2ccc(C(=O)N3CCCCCC3)cc2)cc1	–	31	–	–	–
COc1ccccc1C(=O)Nc1ccnn1C1CCN(C(C)CSC)CC1 (stereo not given)	–	–	–	–	-39.6
O=C(O)Cn1c(=O)n(Cc2ccccc2)c2ccccc21	–	–	–	–	–
CC(C)Cn1c(/C=C/c2ccccc2)nc2ccccc21	–	–	–	–	–
COc1ccc(S(=O)(=O)N(CC(=O)Nc2cccc(C)c2)c2ccc(C)cc2)cc1OC	–	–	–	–	–
COc1ccc(S(=O)(=O)N(C)c2ccc(C(=O)Nc3cccnc3)cc2)cc1OC	–	–	–	–	–
O=C(NCCCc1ccccc1)c1ccc(F)cc1	–	–	–	–	–
CCOc1ccc(OCC)c(NC(=O)C(NS(=O)(=O)c2ccc(Br)s2)c2ccccc2)c1 (stereo not given)	–	–	–	–	–
Cc1ccc(OCCN2CCN(c3nc(NCc4ccco4)c4ccccc4n3)CC2)cc1	–	–	–	–	-32.8
CC(C)c1ccc(S(=O)(=O)NCc2nc3cccnc3n2Cc2ccc(F)cc2)cc1	–	–	–	–	–
COc1ccc(Cn2c(=O)c3cccnc3n(CC(=O)Nc3c(C)cc(C)cc3C)c2=O)cc1	–	–	–	–	–
CCN1C(=S)SC(=O)C1=C1C=C(C)N(CCO)C(C)=C1	–	34	–	–	–
COc1ccc(Br)c2c1-c1nc(NC(=O)c3ccc(F)cc3)sc1C2	–	–	–	–	–
O=C(NCCc1ccc(Cl)cc1)C(=O)NCC(c1ccc2c(c1)OCO2)N1CCOCC1 (stereo not given)	–	–	–	–	–
SMILES	TRHR enhancer	D1 agonist	TRHR agonist	D1 potentiator	D1 antag
COc1ccc(CNC(=O)c2ccc3c(c2)NC(=O)C(C)S3)cc1 (stereo not given)	36	–	–	–	–
COc1ccc(-n2c(-c3ccco3)nc3c(cnn3-c3ccccc3C)c2=O)cc1	–	–	–	–	-30.4!
CCOC(=O)N1CCC(NC(=O)c2cc(COc3ccccc3SC)on2)CC1	–	–	–	–	-33.0
Cc1ccc(N2CCN(C(=O)c3cnn(-c4ccc(C)c(C)c4)c3C3CCNCC3)CC2)c(C)c1	–	82	–	–	–
CC(C)C(=O)Nc1ccc(Nc2ccccc2)cc1	–	–	–	–	–
CCCCc1ccc(S(=O)(=O)N2CCN(C(=O)c3ccco3)CC2)cc1	–	–	–	–	-31.4
COc1ccc(CNC(=O)CSc2nnc3nc(C)cc(C)n23)cc1OC	–	–	–	–	–
CC(C)C(=O)OCc1cc(=O)n2nc(C3CC3)sc2n1	–	–	–	–	–
COc1ccc(-c2noc(-c3ccc(N4CCC(C)CC4)c([N+](=O)[O-])c3)n2)cc1OC	–	–	–	–	-42
CSc1cccc(CN2CCC(CCC(=O)NC3CC3)CC2)c1	–	–	–	–	-49.5

Compound activity as filed in PubChem.
